Our source for the binding signal values is publication PMC8384837, “Expanding the binding specificity for RNA recognition by a PUF domain”.

What all share (test): yeast three-hybrid, YBZ-1, SC-Leu-His + 0.5 mM 3-AT, 4 days
Common to all, as to settings: tags: N-Gal4 AD-HA kept; label: inside an RPR1-promoter hybrid RNA with tandem MS2 sites; ssRNA

Experiment [1] deals with PUM1 PUF domain R1-GGR (Homo sapiens, UniProt Q14671 828-1176, S863G;R864G;Q867R). The method in brief:
(§1)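 Matching RNA elements and Pumilio-1 PUF domain libraries, randomized at the three base-contacting residues of every repeat, were co-expressed from a centromeric plasmid in strain YBZ-1 (LexA–MS2 coat fusion, HIS3 reporter). The repeat regions were PCR-amplified and Illumina-sequenced from cells grown four days on SC-Leu (input) or SC-Leu-His + 0.5 mM 3-AT (selection). The interaction score is the log change in variant frequency from input to selection. It is computed in log2, with a pseudocount of 1 for absent variants.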

Experiment [2] concerns the target T1, PUM1 PUF domain R6-FWV (Homo sapiens, UniProt Q14671 828-1176, N1043F;Y1044W;Q1047V).
T1 sequence: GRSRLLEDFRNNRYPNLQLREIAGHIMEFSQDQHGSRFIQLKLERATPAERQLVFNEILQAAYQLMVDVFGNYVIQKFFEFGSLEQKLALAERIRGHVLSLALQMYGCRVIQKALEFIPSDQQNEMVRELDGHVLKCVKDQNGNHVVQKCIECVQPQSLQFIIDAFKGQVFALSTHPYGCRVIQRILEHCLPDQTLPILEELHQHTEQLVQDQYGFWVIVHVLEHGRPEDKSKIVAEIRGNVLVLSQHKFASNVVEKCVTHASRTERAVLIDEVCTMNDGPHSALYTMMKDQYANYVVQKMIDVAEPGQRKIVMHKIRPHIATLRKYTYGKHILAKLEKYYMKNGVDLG
Put shortly: as §1

Experiment [3] has as its target PUM1 PUF domain R4-DWM (Homo sapiens, UniProt Q14671 828-1176, N971D;H972W;Q975M). The method in brief:
as §1

The target in experiment [4] is PUM1 PUF domain R8-RRV (Homo sapiens, UniProt Q14671 828-1176, N1122R;Y1123R;Q1126V). Put shortly: as §1
In experiment [5] the target is PUM1 PUF domain R3-DHL (Homo sapiens, UniProt Q14671 828-1176, C935D;R936H;Q939L). Put shortly: as §1
Experiment [6] concerns the target PUM1 PUF domain R3-TYH (Homo sapiens, UniProt Q14671 828-1176, C935T;R936Y;Q939H). The method in brief:
as §1

The target of experiment [7] is PUM1 PUF domain R4-SPL (Homo sapiens, UniProt Q14671 828-1176, N971S;H972P;Q975L). The method in brief: as §1
Chain of PUM1 PUF domain R4-SPL (Q14671 828-1176 N971S/H972P/Q975L): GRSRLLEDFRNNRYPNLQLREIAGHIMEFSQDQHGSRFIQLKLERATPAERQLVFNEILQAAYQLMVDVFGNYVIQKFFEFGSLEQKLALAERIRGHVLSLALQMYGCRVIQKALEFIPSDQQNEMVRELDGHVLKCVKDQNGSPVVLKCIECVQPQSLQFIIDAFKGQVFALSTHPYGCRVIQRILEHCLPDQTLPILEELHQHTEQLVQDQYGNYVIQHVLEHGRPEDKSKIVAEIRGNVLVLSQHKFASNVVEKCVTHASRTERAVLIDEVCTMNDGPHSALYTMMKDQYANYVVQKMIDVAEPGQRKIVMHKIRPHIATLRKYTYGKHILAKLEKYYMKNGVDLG
For experiment [8], the target named is PUM1 PUF domain R3-VCQ (Homo sapiens, UniProt Q14671 828-1176, C935V;R936C). Put shortly:
as §1

Experiment [9] addresses PUM1 PUF domain R4-AQS (Homo sapiens, UniProt Q14671 828-1176, N971A;H972Q;Q975S). The method in brief:
as §1

Experiment [10] concerns the target PUM1 PUF domain R5-ASR (Homo sapiens, UniProt Q14671 828-1176, C1007A;R1008S;Q1011R). The method in brief: as §1
Experiment [11] deals with PUM1 PUF domain R5-WSR (Homo sapiens, UniProt Q14671 828-1176, C1007W;R1008S;Q1011R). The method in brief:
as §1

Experiment [12] concerns the target PUM1 PUF domain R5-KLM (Homo sapiens, UniProt Q14671 828-1176, C1007K;R1008L;Q1011M). Put shortly:
as §1

Experiment [13] concerns the target PUM1 PUF domain R5-KGI (Homo sapiens, UniProt Q14671 828-1176, C1007K;R1008G;Q1011I). Put shortly: as §1
The target of experiment [14] is PUM1 PUF domain R3-WYS (Homo sapiens, UniProt Q14671 828-1176, C935W;R936Y;Q939S). The method in brief: as §1
For experiment [15], the target named is PUM1 PUF domain R3-FIG (Homo sapiens, UniProt Q14671 828-1176, C935F;R936I;Q939G). The method in brief:
as §1

The target in experiment [16] is PUM1 PUF domain R3-MCK (Homo sapiens, UniProt Q14671 828-1176, C935M;R936C;Q939K). The method in brief: as §1
Chain of PUM1 PUF domain R3-MCK (Q14671 828-1176 C935M/R936C/Q939K): as the sequence (Q14671 828-1176 N971S/H972P/Q975L) above, with C108M, R109C, Q112K, S144N, P145H, L148Q counted along it
Experiment [17] addresses PUM1 PUF domain R8-MYL (Homo sapiens, UniProt Q14671 828-1176, N1122M;Q1126L). The method in brief: as §1
In experiment [18] the target is PUM1 PUF domain R1-KTR (Homo sapiens, UniProt Q14671 828-1176, S863K;R864T;Q867R). Put shortly: as §1
Chain of PUM1 PUF domain R1-KTR (Q14671 828-1176 S863K/R864T/Q867R): as the sequence (Q14671 828-1176 N971S/H972P/Q975L) above, with S36K, R37T, Q40R, S144N, P145H, L148Q counted along it
For experiment [19], the target named is PUM1 PUF domain R5-AAD (Homo sapiens, UniProt Q14671 828-1176, C1007A;R1008A;Q1011D). The method in brief:
as §1

For experiment [20], the target named is PUM1 PUF domain R5-HQD (Homo sapiens, UniProt Q14671 828-1176, C1007H;R1008Q;Q1011D). The method in brief: as §1
Chain of PUM1 PUF domain R5-HQD (Q14671 828-1176 C1007H/R1008Q/Q1011D): as the sequence (Q14671 828-1176 N971S/H972P/Q975L) above, with S144N, P145H, L148Q, C180H, R181Q, Q184D counted along it

Chain of PUM1 PUF domain R1-GGR (Q14671 828-1176 S863G/R864G/Q867R): as the sequence (Q14671 828-1176 N971S/H972P/Q975L) above, with S36G, R37G, Q40R, S144N, P145H, L148Q counted along it
Chain of PUM1 PUF domain R5-KLM (Q14671 828-1176 C1007K/R1008L/Q1011M): as the sequence (Q14671 828-1176 N971S/H972P/Q975L) above, with S144N, P145H, L148Q, C180K, R181L, Q184M counted along it
Chain of PUM1 PUF domain R3-VCQ (Q14671 828-1176 C935V/R936C): as the sequence (Q14671 828-1176 N971S/H972P/Q975L) above, with C108V, R109C, S144N, P145H, L148Q counted along it
Chain of PUM1 PUF domain R4-AQS (Q14671 828-1176 N971A/H972Q/Q975S): as the sequence (Q14671 828-1176 N971S/H972P/Q975L) above, with S144A, P145Q, L148S counted along it
Chain of PUM1 PUF domain R5-KGI (Q14671 828-1176 C1007K/R1008G/Q1011I): as the sequence (Q14671 828-1176 N971S/H972P/Q975L) above, with S144N, P145H, L148Q, C180K, R181G, Q184I counted along it
Chain of PUM1 PUF domain R8-MYL (Q14671 828-1176 N1122M/Q1126L): as the sequence (Q14671 828-1176 N971S/H972P/Q975L) above, with S144N, P145H, L148Q, N295M, Q299L counted along it

As for “GGCUAGAACUAGUGGAUCCCCCGGCGCCCGGCGGCUCGAGCCCGGGUAAGUGUAAAUCGUCUGCAUGCCGCCGGGCGCCAUGCCUGCAGGUCGACUCUAGAAAACAUG”, the binding signal in [1] is 3.41 log2 enrichment (interaction score).

For “GGCUAGAACUAGUGGAUCCCCCGGCGCCCGGCGGCUCGAGCCCGGGUAAGUGUAAAUAGUCUGCAUGCCGCCGGGCGCCAUGCCUGCAGGUCGACUCUAGAAAACAUG”, the binding signal is 4.97 log2 enrichment (interaction score) in experiment [2]; 6.03 log2 enrichment (interaction score) in experiment [3]; 0.86 log2 enrichment (interaction score) in experiment [4]; 3.42 log2 enrichment (interaction score) in experiment [5]; 2.88 log2 enrichment (interaction score) in [6]; 2.38 log2 enrichment (interaction score) in experiment [7]. Besides, the values for the binding signal in experiment [8] and in [9] were 2.76 log2 enrichment (interaction score) and 2.27 log2 enrichment (interaction score), respectively.

As for “GGCUAGAACUAGUGGAUCCCCCGGCGCCCGGCGGCUCGAGCCCGGGUAAGUGUCAAUAGUCUGCAUGCCGCCGGGCGCCAUGCCUGCAGGUCGACUCUAGAAAACAUG”, the binding signal was 5.07 log2 enrichment (interaction score) in experiment [10], 5.87 log2 enrichment (interaction score) in experiment [11], 2.69 log2 enrichment (interaction score) in [12] and 3.97 log2 enrichment (interaction score) in experiment [13].

As for “GGCUAGAACUAGUGGAUCCCCCGGCGCCCGGCGGCUCGAGCCCGGGUAAGUGUAAGUAGUCUGCAUGCCGCCGGGCGCCAUGCCUGCAGGUCGACUCUAGAAAACAUG”, the binding signal in experiment [14] was 2.89 log2 enrichment (interaction score); in [15], 3.51 log2 enrichment (interaction score); in experiment [16] it was 4.78 log2 enrichment (interaction score).

For “GGCUAGAACUAGUGGAUCCCCCGGCGCCCGGCGGCUCGAGCCCGGGUAAGCGUAAAUAGUCUGCAUGCCGCCGGGCGCCAUGCCUGCAGGUCGACUCUAGAAAACAUG”, the binding signal in [4] was 2.4 log2 enrichment (interaction score); in experiment [17], 2.58 log2 enrichment (interaction score).

As to “GGCUAGAACUAGUGGAUCCCCCGGCGCCCGGCGGCUCGAGCCCGGGUAAGUGUAUAUAGUCUGCAUGCCGCCGGGCGCCAUGCCUGCAGGUCGACUCUAGAAAACAUG”, the binding signal in experiment [7] was 1.39 log2 enrichment (interaction score).

As for “GGCUAGAACUAGUGGAUCCCCCGGCGCCCGGCGGCUCGAGCCCGGGUAAGUGUAAAUUGUCUGCAUGCCGCCGGGCGCCAUGCCUGCAGGUCGACUCUAGAAAACAUG”, the binding signal in experiment [1] was 1.86 log2 enrichment (interaction score); in [18], 4.86 log2 enrichment (interaction score).

Turning to “GGCUAGAACUAGUGGAUCCCCCGGCGCCCGGCGGCUCGAGCCCGGGUAAGUGUGAAUAGUCUGCAUGCCGCCGGGCGCCAUGCCUGCAGGUCGACUCUAGAAAACAUG”, in experiment [19], the binding signal is 2.97 log2 enrichment (interaction score).

In the case of “GGCUAGAACUAGUGGAUCCCCCGGCGCCCGGCGGCUCGAGCCCGGGUAAGUGUAAUUAGUCUGCAUGCCGCCGGGCGCCAUGCCUGCAGGUCGACUCUAGAAAACAUG”, the binding signal in experiment [8] was 0.32 log2 enrichment (interaction score).

On to “GGCUAGAACUAGUGGAUCCCCCGGCGCCCGGCGGCUCGAGCCCGGGUAAGUGUACAUAGUCUGCAUGCCGCCGGGCGCCAUGCCUGCAGGUCGACUCUAGAAAACAUG”, for which the binding signal in experiment [3] was 4.24 log2 enrichment (interaction score).

With “GGCUAGAACUAGUGGAUCCCCCGGCGCCCGGCGGCUCGAGCCCGGGUAAGUGUUAAUAGUCUGCAUGCCGCCGGGCGCCAUGCCUGCAGGUCGACUCUAGAAAACAUG”, the binding signal in [10] is 1.28 log2 enrichment (interaction score); in experiment [20], 3.03 log2 enrichment (interaction score); in experiment [12] it was 0.44 log2 enrichment (interaction score).
